Records with an inconclusive call do not appear. Active and inactive are the calls of the source. How the source made its calls, unless noted: active means hit-call score of the fitted dose curve at least 0.9, where 1 is the maximum; inconclusive means response in the unintended direction; inactive means score below 0.9.
What was measured:
[1] = TOX21_p53_BLA_p2_viability: Viability Assessment in the Tox21 HCT-116 p53 Agonism Beta-lactamase Assay, Phase 2 (AID 2283591);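 further: compound exposure lasted 16 h at 37 °C; actives lower the ATP signal meaning cytotoxicity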
Outline: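 HCT116 p53-bla cells, 4000/well, dosed after 5 h plating (217-fold dilution of DMSO stocks) and incubated 16 h at 37C. Viability taken as cellular ATP by CellTiter-Glo luminescence after 30 min RT; signal loss marks cytotoxicity.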

[2] = target: Cellular tumor antigen p53 (Homo sapiens) (UniProt P04637); assay: TOX21_p53_BLA_p2_ratio: Tox21 HCT-116 p53 Agonism Beta-lactamase Assay, Ratio, Phase 2 (AID 2283592)
Outline: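 Ratio endpoint: beta-lactamase cleavage of CCF4-AM, blue (460 nm) over green (530 nm). HCT116 reporter line; 16 h treatment, 37C; substrate 2 h RT.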

[3] = TOX21_p53_BLA_p3_viability: Viability Assessment in the Tox21 HCT-116 p53 Agonism Beta-lactamase Assay, Phase 3 (AID 2283593);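 further: cells exposed to compound for 16 h before reading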
Outline: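 HCT116 cells, 4000/well, dosed 5 h after plating by pin transfer (217-fold dilution from DMSO stock) and incubated 16 h at 37C, 5% CO2. Viability read as ATP luminescence with CellTiter-Glo after 30 min at room temperature.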

[4] = target: Cellular tumor antigen p53 (Homo sapiens) (UniProt P04637); assay: TOX21_p53_BLA_p3_ratio: Tox21 HCT-116 p53 Agonism Beta-lactamase Assay, Ratio, Phase 3 (AID 2283596)
Outline: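 Cells were seeded at 4000/well, rested 5 h at 37C, then dosed with DMSO compound solutions (217-fold dilution) for 16 h. CCF4-AM substrate was loaded for 2 h at room temperature, and the 460/530 nm emission ratio was fitted for gain of signal versus DMSO.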

[5] = TOX21_p53_BLA_p4_viability: Viability Assessment in the Tox21 HCT-116 p53 Agonism Beta-lactamase Assay, Phase 4 (AID 2283597);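 further: hits lower the luminescence signal meaning cytotoxicity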
Outline: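 Cytotoxicity was inferred from loss of CellTiter-Glo luminescence. HCT116 cells had been dosed with compounds after 5 h plating, incubated 16 h at 37C and 5% CO2, and exposed to the CCF4-AM substrate for 2 h.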

[6] = target: Cellular tumor antigen p53 (Homo sapiens) (UniProt P04637); assay: TOX21_p53_BLA_p4_ratio: Tox21 HCT-116 p53 Agonism Beta-lactamase Assay, Ratio, Phase 4 (AID 2283601)
Outline: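 HCT-116 p53 beta-lactamase reporter cells (4000/well) preincubated 5 h, then compound (217-fold dilution of DMSO stock) for 16 h at 37C. CCF4-AM substrate added 2 h at room temperature; 460/530 nm emission ratio fitted upward versus DMSO.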

[7] = TOX21_p53_BLA_p5_viability: Viability Assessment in the Tox21 HCT-116 p53 Agonism Beta-lactamase Assay, Phase 5 (AID 2283600)
Outline: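 Luciferase-coupled ATP quantitation of cells treated for 16 h (37C, 5% CO2) with test chemicals delivered in DMSO via a 217-fold dilution; 4000 cells/well; reagent incubated 30 min at room temperature before luminescence reading.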

[8] = CCTE_Harrill_HTTr_Viability_MCF7: CCTE's 6-hour Cell Viability Assessment for the High-Throughput Transcriptomics (HTTr) Platform, in MCF-7 cells cultured in DMEM + 10% fetal bovine serum, Harrill Lab (AID 2284010; active means hit-call score of the fitted dose curve at least 0.9, where 1 is the maximum; inactive means score below 0.9)
Outline: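 Propidium iodide exclusion, imaged by high-content analysis, gauged viability after a six-hour exposure across eight concentrations. Cells were MCF-7 grown in DMEM with 10% fetal bovine serum; fits run in both directions against DMSO.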

[9] = CCTE_Harrill_HTTr_Apoptosis_MCF7: CCTE's 6-hour Apoptosis Assessment for the High-Throughput Transcriptomics (HTTr) Platform, in MCF-7 cells cultured in DMEM + 10% fetal bovine serum, Harrill Lab (AID 2284011; active means hit-call score of the fitted dose curve at least 0.9, where 1 is the maximum; inactive means score below 0.9)
Outline: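 MCF-7 cells in DMEM + 10% fetal bovine serum were exposed to chemicals for 6 hours over an eight-point dilution series. Caspase-3/7 activation was imaged by high content imaging with CellEvent Caspase 3/7 Green; bidirectional fitting used DMSO as baseline.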

[10] = CCTE_Harrill_HTTr_CellCount_MCF7: CCTE's Cell Proliferation Assessment for the High-Throughput Transcriptomics (HTTr) Platform, Harrill Lab (AID 2284012);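 further: cells exposed to compound for six hours; intended direction is loss of nuclei count meaning fewer cells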
Outline: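 Cell count from high-content imaging of Hoechst-labeled nuclei serves as viability/growth readout. Chemicals were applied to MCF-7 cells in eight concentrations for six hours, with fitting in both directions relative to DMSO.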

Measured: outcome

Chain of Cellular tumor antigen p53 (Homo sapiens) (P04637 whole entry, looked up): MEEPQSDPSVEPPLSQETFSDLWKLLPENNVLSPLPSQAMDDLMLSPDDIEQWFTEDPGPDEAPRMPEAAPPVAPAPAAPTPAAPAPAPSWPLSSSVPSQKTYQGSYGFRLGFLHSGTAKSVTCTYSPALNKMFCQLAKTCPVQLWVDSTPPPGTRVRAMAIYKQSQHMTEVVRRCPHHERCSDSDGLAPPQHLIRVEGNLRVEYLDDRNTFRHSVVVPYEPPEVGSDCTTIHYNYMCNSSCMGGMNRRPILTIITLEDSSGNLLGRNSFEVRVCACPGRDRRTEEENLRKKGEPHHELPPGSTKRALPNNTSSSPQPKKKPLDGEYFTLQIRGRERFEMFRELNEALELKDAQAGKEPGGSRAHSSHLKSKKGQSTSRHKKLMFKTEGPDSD

CCCN(CCC)C(=O)C(CCC(=O)OCCCN1CCN(CCOC(=O)Cc2c(C)n(C(=O)c3ccc(Cl)cc3)c3ccc(OC)cc23)CC1)NC(=O)c1ccccc1 (stereo unspecified)
inactive: [1] | [2] | [3] | [4] | [5] | [6]

CCn1cc(C(=O)O)c(=O)c2cc3c(cc21)OCO3
inactive: all assays above

O=c1n(CCCN2CCN(c3cccc(Cl)c3)CC2)nc2ccccn12
inactive: all assays above
